Common to all, as to assay: NCI-60 one-dose screen, 48 h (100 = growth as untreated, 0 = no growth, -100 = all killed)
Conditions in all cases: 10 µM unless noted

Experiment [1] has as its system NCI-H23 lung.
Experiment [2] relates to NCI-H226 lung.
Experiment [3] deals with NCI-H322M lung.
For experiment [4], the system named is HOP-62 NSCLC.
Experiment [5] concerns NCI-H460 lung.
Experiment [6] has as its system HOP-92 NSCLC.
Experiment [7] relates to NCI-H522 lung.
For experiment [8], the system named is A549/ATCC NSCLC.
Experiment [9] deals with 786-0 renal.
The subject of experiment [10] is COLO 205 colon.

Each structure is given as a SMILES string. About 83,000 compounds went through this panel and 20% of them were active in at least one assay; those are over-represented in the sample as a whole.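 Treatment: one concentration, 48 hours, 96-well format. Scoring: percent growth, with anything below 10 considered active.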 Unmarked numbers belong to inactive results. Active and inactive are the calls of the source.

Turning to `CCOP(=O)(Cc1ccc(C#N)cc1)OCC`, the growth in experiment [1] was 99.9%; in experiment [2], 108%; in experiment [3], 104%; in experiment [4], 98.5%; in experiment [5], 108%; in [6] it was 76.9%. In addition, the growth was 75% in experiment [7], 91.2% in experiment [8], 101% in experiment [9] and 108% in [10].

Turning to `O=C(O)CNC(=O)C(Cl)(Cl)Cl`, the growth in experiment [1] is 106%; in experiment [2], 94.1%; in experiment [3], 97.7%; in experiment [4] it was 107%; in experiment [5], 96.2%; in experiment [6], 87.2%. For the same compound, the growth in experiment [7] was 85.1%; in experiment [8], 98.2%; in experiment [9], 98.8%; in experiment [10], 106%.

For `CC[C@H](C)[C@H](NC(=O)c1nccn1C)C(=O)N(C)[C@H](C[C@@H](OC(C)=O)c1nc(C(=O)N[C@@H](Cc2ccccc2)C[C@H](C)C(=O)OC)cs1)C(C)C`, the growth in [1] was 29.8%; in [2], 37.1%; in [3] it was 43.9%; in experiment [4], 16.6%; in [5], 9.82% (active); in experiment [6], 29.9%. Moreover, the growth is -26.7% (active) in experiment [7], 25.2% in experiment [8], 30.8% in [9] and -12.8% (active) in [10].

With `CCCCN1CCCC[C@@H]1C(=O)N[C@H](C(=O)N(C)[C@H](C[C@@H](OC(C)=O)c1nc(C(=O)NC2CCC(C(=O)OC)CC2)cs1)C(C)C)C(C)C` (stereo not given in full), the growth in [1] is 48.4%; in [2] it was 71.8%; in [3], 40.5%; in experiment [4], 23%; in experiment [5], 9.59% (active); in experiment [6] it was 37%. Also, the growth in experiment [7] was -11.8% (active); in [8], 24.2%; in [9], 36.7%; in experiment [10] it was 7.59% (active).

Take `CCC1(C)CC(CCNCc2ccccc2O)(c2ccc(C)cc2)CCO1` (stereo not given): the growth in experiment [1] is 101%; in [2], 107%; in experiment [3] it was 108%; in [4], 108%; in experiment [5], 102%; in experiment [6], 105%. Moreover, the growth in [7] is 108%; in [8] it was 101%; in [9] it was 101%; in experiment [10], 115%.

On to `COC(=O)[C@@H](C)C[C@H](Cc1ccccc1)NC(=O)c1nc([C@@H](C[C@H](C(C)C)N(C)C(=O)[C@@H](NC(=O)[C@H]2CCCCN2C)C(C)C)OC(C)=O)sc1C`, for which the growth in [1] was 35%; in experiment [2], 61.4%; in experiment [3] it was 36.3%; in [4] it was 32.1%; in experiment [5] it was 4.31% (active); in experiment [6] it was 3.74% (active). Also, the growth was -12.8% (active) in experiment [7], 10.6% in experiment [8], 4.94% (active) in [9] and -36.5% (active) in experiment [10].

Take `Cn1cc(C2=C(c3cn(C4CCN(Cc5ccccn5)CC4)c4ccccc34)C(=O)NC2=O)c2ccccc21`: the growth in experiment [1] is 53.6%; in experiment [2] it was 93.5%; in experiment [3], 37.2%; in experiment [4] it was 68%; in experiment [5] it was 74.9%; in experiment [6] it was 69.8%. Moreover, the growth was 48.8% in experiment [7], 50.8% in experiment [8], 79.7% in [9] and 6.03% (active) in [10].

As for `CCCCCCCC(=O)OCC(=O)[C@]1(O)Cc2c(O)c3c(c(O)c2[C@@H](OC2CC(N)C(O)C(C)O2)C1)C(=O)c1c(OC)cccc1C3=O` (stereo not given in full), the growth in experiment [1] was -76.2% (active); in experiment [2] it was -65.9% (active); in experiment [3], -72.8% (active); in experiment [4], -63.1% (active); in experiment [5], -92.9% (active); in experiment [6], -73.5% (active). The growth in [7] is -63.2% (active); in experiment [8], -97.6% (active); in experiment [9], -82.9% (active); in [10] it was -85.7% (active).

Take `Clc1cccc(NCOOC2(OOCNc3cccc(Cl)c3)CCCCC2)c1`: the growth was 43.6% in experiment [1]; 94.7% in experiment [2]; 73.7% in experiment [3]; 49.5% in experiment [4]; 77.2% in [5]; -46.3% (active) in experiment [6]. Moreover, the growth in experiment [7] was 14.7%; in experiment [8] it was 3.1% (active); in [9], 10.8%; in experiment [10], 96.6%.

Take `C=C1C[C@](OC)([C@H](O)C(=O)N[C@@H](OC)[C@@H]2C[C@@H](O)C(C)(C)[C@@H](C[C@@H](COC)OC)O2)O[C@H](C)[C@@H]1C`: the growth was -27.7% (active) in experiment [1]; -75.5% (active) in [2]; -21% (active) in [3]; -35.4% (active) in experiment [4]; -41.4% (active) in [5]; -65.1% (active) in experiment [6]. Also, the growth is -55.1% (active) in [7], -49.1% (active) in experiment [8], -61.9% (active) in [9] and -15.6% (active) in experiment [10].

On to `N#CC1(C#N)C(c2ccc(N(CCCl)CCCl)cc2)OC23CCCCC2C1(C#N)C(=N)O3` (stereo not given), for which the growth in experiment [1] is 61.5%; in experiment [2], 9.15% (active); in experiment [3], 94.2%; in [4], 89.2%; in experiment [5], 30.1%; in experiment [6], 88.5%. In addition, the growth in experiment [7] was 80.2%; in experiment [8] it was 97.3%; in experiment [9], 88.6%; in experiment [10], 104%.

On to `O=C(N/N=C\c1ccc(N(CCCl)CCCl)cc1Cl)c1cccnc1`, for which the growth is 70.5% in experiment [1]; -48.5% (active) in experiment [2]; 133% in [3]; 72.2% in experiment [4]; 7.56% (active) in [5]; 74.3% in [6]. In addition, the growth in experiment [7] was 116%; in experiment [8], 60.4%; in [9], 66.9%; in [10], 83%.

Regarding `Cn1cc(C=O)c2nccnc21`, the growth in experiment [1] is 94.9%; in experiment [2], 120%; in experiment [3] it was 123%; in [4] it was 113%; in [5] it was 104%; in [6], 82%. Also, the growth in [7] was 78.2%; in experiment [8] it was 96.8%; in experiment [9], 119%; in experiment [10], 109%.

These data come from PubChem BioAssay (NCI).
